Experimental findings from PubChem BioAssay (Tox21) are described below.

Results filed as inconclusive are left out. A number with no mark means an inactive call. Calls of active or inactive are those of the source. Calls come from the whole dose curve; as a rule, active = well fitted activation curve with a large enough effect in the signal ratio in the repeat runs (not every such curve was filed as active); inconclusive = weak or mixed curves, or effect the other way; inactive = flat fitted curve, though single readings scatter; the % refers to the signal ratio. Positions of bridges follow the written chain, without caps; N, C: chain ends. Where a SMILES comes first, the peptide text is derived from it. Non-standard residues stand in square brackets, D forms with d. Residues, ends and D or L forms follow the SMILES beside them. hArg = N=C(N)NCCCC[C@H](N)C(=O)O; Mpa = O=C(O)CCS
% is set by controls: 0 for no effect and ±100 for the full control effect.

Bile acid receptor (Homo sapiens), sequence (Q96RI1 whole entry, looked up): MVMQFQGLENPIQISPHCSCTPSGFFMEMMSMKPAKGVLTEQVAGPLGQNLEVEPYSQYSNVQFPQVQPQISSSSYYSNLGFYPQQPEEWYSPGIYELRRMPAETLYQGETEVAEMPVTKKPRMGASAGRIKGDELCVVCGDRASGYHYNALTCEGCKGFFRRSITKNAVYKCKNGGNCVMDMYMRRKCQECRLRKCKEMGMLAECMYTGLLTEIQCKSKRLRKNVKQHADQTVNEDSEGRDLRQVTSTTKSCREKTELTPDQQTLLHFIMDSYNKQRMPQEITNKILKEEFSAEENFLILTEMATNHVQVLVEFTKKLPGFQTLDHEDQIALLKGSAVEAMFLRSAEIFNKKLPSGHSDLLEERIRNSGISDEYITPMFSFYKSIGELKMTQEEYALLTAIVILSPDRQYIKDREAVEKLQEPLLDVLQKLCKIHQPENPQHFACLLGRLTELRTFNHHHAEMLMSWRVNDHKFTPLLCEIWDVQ

This test addresses Bile acid receptor (Homo sapiens) (UniProt Q96RI1). As to the kind of experiment: qHTS assay to identify small molecule agonists of the farnesoid-X-receptor (FXR) signaling pathway (AID 743220). The note with it: HEK293T FXR-UAS-bla, beta-lactamase FRET ratio, 16 h; series mostly up to 62.6 µM. From the text:
National Center for Advancing Translational Sciences [NCATS]
NIH Chemical Genomics Center [NCGC]
U.S. Environmental Protection Agency [EPA]
National Institutes of Environmental Health Sciences [NIEHS]
National Toxicology Program [NTP]
U.S. Food and Drug Administration [FDA]
The farnesoid-X-receptor (FXR), a nuclear hormone receptor, is highly expressed in liver, intestine, kidney and adrenal cortex. Natural ligands of FXR are the bile acids (Cholic acid, Chenodeoxy cholic acid etc). FXR is an important regulator of diverse metabolic pathways, including the bile acid homeostasis, lipid and glucose metabolisms. FXR regulates the expression of target genes by binding either as a monomer or as a heterodimer with the retinoid X receptor (RXR). Numerous studies have reported that FXR exerts protective function during cholestasis, diabetes, liver regeneration, and cancer. To identify compounds that activate FXR signaling, GeneBLAzer FXR-UAS-bla HEK 293T cell line (Invitrogen, Carlsbad, CA) containing a beta-lactamase reporter gene under the control of a UAS response element was used to screen the Tox21 10K compound library.
Tox21 Assay Protocol Summary:
FXR-bla cells were dispensed at 5000 cells/5uL/well in 1536-well black wall/clear bottom plates using a Multidrop Combi (Thermo Fisher Scientific, Waltham, MA) dispenser. After the assay plates were incubated at 37C and 5% CO2 for 5 h, 23 nL of compounds dissolved in DMSO, positive controls or DMSO only was transferred to the assay plate by a Pintool station (Kalypsys, San Diego, CA). The assay plates were incubated at 37C for 16 h. After 1 uL of LiveBLAzerTM B/G FRET substrate was added using a Bioraptr Flying Reagent Dispenser (FRD) workstation (Beckman Coulter, Indianapolis, IN), the plates were incubated at room temperature for 2 h, and fluorescence intensity was measured by an Envision plate reader (PerkinElmer, Shelton, CT).
`CCn1cc(C(=O)O)c(=O)c2cnc(N3CCCC3)nc21`: the activation is -0.921% [at 13.2 µM]. In the case of `N#Cc1cscn1`, the result was inactive. The same measure, in the same setting: to `O=C1NC(c2ccccc2)(c2ccccc2)C(=O)N1COP(=O)(O)O` belongs “inactive”. Still for that read-out and setting: to `C[C@@H](O)C(=O)O` belongs “inactive”.

`CN1CCOC(c2ccccc2)c2ccccc2C1` (stereo not given): the result was inactive. Regarding `Cc1c(NC(=O)c2cccnc2)c(=O)n(-c2ccccc2)n1C`, the outcome was inactive. Consider `Cc1c(N)cccc1Cl`, for which the result was inactive. Take `CCCCOC(=O)C(C)O` (stereo not given): the outcome was inactive. On the same count and under the same terms, to `CCCCOC(=O)[C@H](C)O` belongs “inactive”; to `CC(S)C(C)S` (stereo not given), “inactive”; to `Cc1ccc(C(C)NC(=O)[C@@H](NC(=O)OC(C)C)C(C)C)cc1` (stereo not given in full), “inactive”. Still for that read-out and setting: to `CC(=O)O[C@@H]1CC2CCC1(C)C2(C)C` (stereo not given in full) belongs “inactive”; to `CCO`, “inactive”.

In the case of `CC(=O)N[C@@H](CO)C(=O)N[C@@H](CC(=O)O)C(=O)N[C@@H](CCCCN)C(=O)N1CCC[C@H]1C(=O)O` (Ac-SDKP-OH), the result was inactive.

As to `c1ccc(B(c2ccccc2)c2ccccc2)cc1`, the outcome was inactive. Take `C/C=C(\C)C(=O)OCCc1ccccc1`: the result was inactive. On the same count and under the same terms, to `CCc1occc(=O)c1O` belongs “inactive”; to `CN(C)CCCCl`, “inactive”; to `NC(=O)[C@@H]1CSSCCC(=O)N[C@@H](CCCCN=C(N)N)C(=O)NCC(=O)N[C@@H](CC(=O)O)C(=O)N[C@@H](Cc2c[nH]c3ccccc23)C(=O)N2CCC[C@H]2C(=O)N1` ([Mpa][hArg]GDWPC-NH2; disulfide 1-7), “inactive”. As for `CN1C[C@@H]2C[C@H]1CN2c1cc2c(cc1F)c(=O)c(C(=O)O)cn2C1CC1`, the result was inactive. The same measure, in the same setting: the result for `CC(=O)CCc1ccc(OC(C)=O)cc1` reads “inactive”; that for `C/C(=C1\CCOC(=O)S1)N(C=O)Cc1cnc(C)nc1N`, “inactive”; that for `O=C(O)CSCC(=O)NC1CCSC1=O` (stereo not given), “inactive”. Still for that read-out and setting: the result for `CCCc1ccc(O)cc1` reads “inactive”.

In the case of `CN(C)CCN(C)CCO`, the result was inactive. The same measure, in the same setting: the result for `CCC(=O)CC` reads “inactive”. The same measure, in the same setting: the result for `CCOCCOCC` reads “inactive”.

In the case of `Cc1ccc(N)cc1S(=O)(=O)O`, the outcome was inactive. For `CSc1cnccn1`, the result was inactive.

For the compound `CCCCC1CCC(O)CC1` (stereo not given), the result was inactive.

On to `CC1(C)[C@H]2CC[C@](C)(C2)[C@H]1O`, for which the result was inactive. On the same count and under the same terms, to `CCC(=O)Oc1ccc2c(c1)CC[C@@H]1[C@@H]2CC[C@@]2(C)[C@H]1C[C@@H](OC(=O)CC)[C@@H]2OC(=O)CC` belongs “inactive”; to `CC(C)CCOC(=O)c1ccccc1`, “inactive”. Still for that read-out and setting: to `COS(=O)(=O)O` belongs “inactive”; to `OCC(O)CN1CCN(c2ccccc2)CC1` (stereo not given), “inactive”; to `C=CC/C=C/C`, “inactive”.

Take `O=C[O][Al]([O]C=O)[O]C=O`: the outcome was inactive. The same measure, in the same setting: to `Cn1nnc2c(C(N)=O)ncn2c1=O` belongs “inactive”; to `CCN(CC)CCN`, “inactive”; to `CN(C)C(C)(C)CO`, “inactive”.
